The list is not random: actives were taken first. Their share in the collection is about 9.5%.
SARS PLP yeast: SARS-CoV PLP inhibition in yeast; S. cerevisiae expressing SARS-CoV PLpro, growth rescue; Potency, µM (highest dose often 32.9 µM), for the others: at the top dose activity, positive = growth rescue, most hits filed as activators; 330,000 compounds, 0.19% hits; AID 485353; note: 0% is about no effect; nearly all actives have a fitted effect of over 55% in size
NS1 inh: inhibitors of influenza NS1 protein function | Potency, µM (titrated, usually from 46.1 µM), inactives show top-dose activity, positive = more growth | 270,000 compounds, 0.4% hits; note: actives are rising curves; nearly all actives have a fitted effect of over 50% in size
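S. cerevisiae expressing influenza A NS1, grown in glucose, washed, then diluted 1:100 into pH 6.0 -URA galactose medium with 23 nl compound. Growth recovery read as OD600; NS1-free strain serves as control.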
RE007 growth inh: less growth of the S. pombe RE007 Vpr strain; Potency, µM (doses to about 92.2 µM), for inactives: at the highest dose activity change, negative = less growth, hits mostly inhibitors; S. pombe RE007 Vpr strain, BacTiter-Glo ATP luminescence, 24 h; AID 651644; 360,000 compounds, 0.21% hits; active = well fitted falling curve with a large enough effect; inconclusive = small, poorly fitted or top-dose-only effect; inactive = no such curve, though single readings can be large or run the other way; note: % is set by controls: 0 for no effect and ±100 for the full control effect; nearly all actives have a fitted effect of over 50% in size
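Fission yeast RE007 carrying one integrated HIV-1 vpr copy, seeded at OD 0.01 in PMG+AL medium with 23 nL pinned compound. Grown 24 h at 30 degrees; viability read by BacTiter-Glo luminescence after 5 min.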
Pf growth 48h: P. falciparum growth inhibition at 48 hours (one generation) | 310,000 compounds, 5.9% hits | P. falciparum luciferase growth in erythrocytes, 48 h | Potency, µM (highest dose often 28.7 µM), without a hit: top-dose activity change, negative = inhibition, usual class: inhibitors; active = well fitted inhibition curve with a large enough effect; inconclusive = small, poorly fitted or top-dose-only effect, or another doubt; inactive = no such curve, though single readings can be large or run the other way; note: % is set by controls: 0 for no effect and ±100 for the full control effect
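Firefly luciferase activity from engineered P. falciparum reports growth; inhibitors lower the luminescent signal. Cultures contained 2% hematocrit erythrocytes at 0.1% final parasitemia.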
Pf growth 96h: P. falciparum growth inhibition at 96 hour, primary screen for plastid delayed-death inhibitors; P. falciparum luciferase reporter growth, 96 h; Potency, µM (highest dose often 28.7 µM), without a hit: top-dose activity change, negative = inhibition, most hits filed as inhibitors; 320,000 compounds, 6.9% hits; active = well fitted inhibition curve with a large enough effect; inconclusive = small, poorly fitted or top-dose-only effect, or another doubt; inactive = no such curve, though single readings can be large or run the other way; note: % is set by controls: 0 for no effect and ±100 for the full control effect
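Parasite growth measured via integrated firefly luciferase reporter in P. falciparum. Infected erythrocytes at 2% hematocrit, 0.05% parasitemia final were treated 96 hours at 37 C under 5% CO2, and luminescence was read.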
Starred values were filed as active, the others as inactive; ? = inconclusive; . = no result given; [ ] = another dose, or the depositor's remark. Unless noted, calls come from the whole dose curve. Potency is the fitted concentration of half-maximal effect.

SMILES | SARS PLP yeast | NS1 inh | RE007 growth inh | Pf growth 48h | Pf growth 96h
O=C(CN1CCN(C(c2ccccc2)c2ccccc2)CC1)N1N=CCC1c1ccccc1 (stereo not given) | 0% | 2% | 4% | ? | 12µM*
O=C1c2ccccc2C(Nc2ccc(S(=O)(=O)N3CCOCC3)cc2)N1Cc1ccco1 (stereo not given) | -5% | -70% | 9% | . | 8.3µM*
NC(=O)CCn1c(C(=O)c2cc(Cl)c(N)c(Cl)c2)c2ccccc2[n+]1[O-] | -1% | -4% | 7% | ? | 10µM*
CCCCN(C)CCNC(=O)C1CCN(S(=O)(=O)c2cccc3nsnc23)CC1 | -2% | 7% | 0% | -7% | 38%
COc1ccc(-c2noc(N3CCCC(C(=O)Nc4ccc(C(C)=O)cc4)C3)n2)cc1 (stereo not given) | -1% | -1% | -4% | ? | ?
O=C(Oc1c(Cl)cc(Cl)c2ccccc12)N1CCCC1 | -1% | -36% | -8% | ? | ?
Cc1ccc(Nc2nc(-c3c(C)nc4ccccn34)cs2)cc1 | -26% | -34% | ? | 12µM* | 10µM*
O=C(O)c1ccc(Cn2cc(/C=C\[N+](=O)[O-])c3ccccc32)o1 | -2% | 25% | 0% | -20% | 87%
CC(=O)N1CCN(S(=O)(=O)c2cccc(C(=O)N(Cc3ccccc3)c3cccc(C)c3)c2)CC1 | -2% | . | 9% | ? | 8.3µM*
CCC(=O)N/C(N)=N/c1nc(C)c2cc(C)c(C)cc2n1 | 0% | -10% | -5% | 1.7µM* | 1.7µM*
O=C(NN1c2ccccc2CCc2ccccc21)c1ccccc1Br | -6% | 12% | 14% | ? | 12µM*
Cc1ccnc(Nc2nc(-c3c(C)nc4sccn34)cs2)c1 | -19% | -52% | -1%[3.69 µM] | 3.3µM* | ?
O=C1CC[C@H](NC(=O)c2ccccc2)C(=O)N1 | . | 6% | . | . | .
Cc1cccc(NC(=S)NCc2cccn2C)c1 | -9% | 29% | -13% | . | 12µM*
CC(C)(CN1CCNCC1)NS(=O)(=O)c1ccc(Cl)cc1 | -8% | . | 2% | 9.3µM* | ?
COc1ccccc1N1CCN(C(=O)C2c3ccccc3Oc3ccccc32)CC1 | -15% | -69% | -4% | ? | ?
CCCCn1c(SCC(=O)N2CCN(c3ccccc3)CC2)nc2ccsc2c1=O | -13% | -35% | 13% | ? | 5%
Cc1ccc2nc(N(CCN(C)C)C(=O)C3CCN(S(=O)(=O)c4cccs4)CC3)sc2c1 | . | . | -5% | . | .
CC(C)(C)OC(=O)C[C@H]1C/C=C\C[C@@H](CC(=O)NCCO)C(=O)N[C@H](Cc2ccccc2)COC1=O | 7% | . | 3% | . | .
OC(c1cc(C(F)(F)F)nc2c(Cl)cc(Cl)cc12)C1CCCCN1 (stereo not given) | -2% | -1% | -20% | 0.013µM* | 0.0033µM*
COc1ccc(Cl)cc1NS(=O)(=O)c1ccc2c(c1)NC(=O)CCS2 | 0% | 3% | -5% | 17% | 7.4µM*
Cc1ccccc1CN1CCN(c2nc3ccccc3s2)CC1 | -2% | -3% | -21% | . | 155%
CC(CNS(=O)(=O)c1ccc2c(c1)NC(=O)CCS2)c1ccccc1 (stereo not given) | -4% | 1% | 5% | -8% | ?
Cc1cccc(NC(=O)CCS(=O)(=O)c2ccc3c(c2)oc(=O)n3C)c1 | -1% | -3% | 9% | 5% | 8.3µM*
C=C1[C@@H](OC(C)=O)CC[C@]2(C)[C@@H]1C[C@@H]1C[C@H](OC(C)=O)C(C)=C([C@@H](OC(C)=O)[C@@H]2OC(C)=O)C1(C)C | -1% | -16% | -3% | 6.6µM* | 7.4µM*
COc1ccc(C(OCC(O)CNCCc2ccc(S(N)(=O)=O)cc2)c2ccc(OC)cc2)cc1 (stereo not given) | 0% | 7% | -15% | . | 12µM*
CC[C@@]1(c2ccccc2)NC(=O)N(C)C1=O | . | . | . | -19% | -22%
COCC1CCN(C(=O)C2CCN(c3nc(-c4ccccc4)nc4c3CCC4)CC2)C1 (stereo not given) | -1% | -15% | -11% | 7.4µM* | ?
COc1ccc(-c2csc3ncnc(Sc4nnnn4C)c23)cc1 | -20% | . | . | . | .

Screening results from PubChem.
